Many of the other results were omitted from the sample, so hits are more common in it than they were.
Cycloheximide cs = Cycloheximide Counterscreen for Small Molecule Inhibitors of Shiga Toxin; cell reporter, cycloheximide protein synthesis inhibition counterscreen; max response, %; 300,000 tested, 12% active; AID 2314, 2010; in the data active means max response mostly above about 13%, no sharp cut-off; inactive means mostly below about 14%; further: read at 38.3 µM for the half of the compounds with a filed dose; 0% is about no effect
Vaccinia Venus = qHTS for Stage-Specific Inhibitors of Vaccinia Orthopoxvirus: Venus Reporter Primary qHTS | Vaccinia virus Venus reporter expression, fluorescence | Potency, µM (titrated, usually from 36.5 µM), inactives show top-dose activity change, negative = inhibition, usual class: inhibitors | 330,000 tested, 0.46% active; calls by dose curve; tested in A549 cells; further: potency means the concentration at half of the fitted maximal effect; on the % scale 0 is the no-effect control and ±100 the full control effect; nearly all actives have a fitted effect of over 30% in size
LASV entry inh = qHTS for Inhibitors of binding or entry into cells for Lassa Virus; Lassa virus pseudotype entry inhibition, cell reporter; Potency, µM (series often up to 37.9 µM), for inactives: at the highest dose activity change, negative = inhibition, usual class: inhibitors; 300,000 tested, 1.2% active; AID 540256, 2011; calls by dose curve; tested in HEK293 cells; further: potency means the concentration at half of the fitted maximal effect; on the % scale 0 is the no-effect control and ±100 the full control effect; nearly all actives have a fitted effect of over 50% in size
VACV mCherry inh = qHTS for Stage-Specific Inhibitors of Vaccinia Orthopoxvirus: mCherry Reporter Primary qHTS; 310,000 tested, 0.63% active; Vaccinia virus mCherry reporter infection, fluorescence; AID 720579, 2013; Potency, µM (top dose mostly 36.5 µM), for the others: at the highest dose activity change, negative = inhibition, usual class: inhibitors; calls by dose curve; tested in A549 cells; further: potency means the concentration at half of the fitted maximal effect; on the % scale 0 is the no-effect control and ±100 the full control effect; nearly all actives have a fitted effect of over 35% in size
Marburg entry inh = qHTS for inhibitors of binding or entry into cells for Marburg Virus; Marburg virus pseudotyped entry inhibition, cell reporter; Potency, µM (doses to about 37.8 µM), for inactives: top-dose activity change, negative = inhibition, actives largely listed as inhibitors; 300,000 tested, 1.8% active; calls by dose curve; tested in HEK293 cells; further: potency means the concentration at half of the fitted maximal effect; on the % scale 0 is the no-effect control and ±100 the full control effect
Shiga toxin inh = A qHTS for Small Molecule Inhibitors of Shiga Toxin. Vero cells, Shiga toxin protein synthesis inhibition reporter. inhibition, % at 38.7 µM. 290,000 tested, 9.2% active; in the data active means inhibition mostly above about 28%, no sharp cut-off; inactive means mostly below about 43%; further: 0% is about no effect
The depositor's hits bear a star; i = inactive; ? = inconclusive; · = no result given; [ ] = another dose, or the depositor's remark.

SMILES	Cycloheximide cs	Vaccinia Venus	LASV entry inh	VACV mCherry inh	Marburg entry inh	Shiga toxin inh
COc1cc(/C=C2/C(=O)NC(=O)N(c3ccccc3)C2=O)ccc1O	-2.9	-1.5%	-3.0%	-9.8%	?	-12.0
CCSc1ccc(-c2ccco2)nn1	48.1*	-4.7%	14.7%	-8.8%	?	84.6*
COc1ccc(-c2cc(C(=O)NCc3ccccc3)no2)cc1OC	-3.3	·	15.0%	·	0.6%	-2.4
CCn1cc(CN2CCOc3ccc(C(O)C4CCCCC4)cc3C2)c(C)n1 (configuration not stated)	·	-7.2%	·	-9.2%	·	·
Cc1cc(OCc2cc(C(=O)N(C)CCOc3ccccc3)no2)cc(C)c1Cl	-1.8	·	·	·	·	-4.9
COc1ccc(-c2ccc(SCC(=O)c3cccs3)nn2)cc1	34.3*	-18.9%	?	-17.2%	?	60.7*
COc1ccc(-n2c(CNC(=O)c3cccc(OC)c3OC)nnc2SC)cc1	·	5.8%	·	-11.1%	·	·
COCc1c(C(=O)N/N=C(/C)c2cccs2)nnn1-c1nonc1N	-0.8	4.2%	·	5.2%	16.2%[46.1 µM]	3.8
Cc1ccsc1/C=N/N=C/c1sccc1C	48.0*	·	·	·	·	·
CN(C)C(Cc1ccccc1)C(=O)c1cccs1 (configuration not stated)	13.1*	·	·	·	·	39.4
O=C(CCc1nnc(CCCc2ccccc2)o1)NC(C1CC1)C1CC1	33.4*	-7.1%	-19.1%[46.1 µM]	-1.9%	?	55.2*
CC1(C)Cc2nc3sc(C(=O)NCCO)c(N)c3cc2CO1	19.5*	·	23.8%	·	?	51.3*
CC(=O)c1ccc(NC(=O)c2noc(C(C)C)c2[N+](=O)[O-])cc1	40.6*	·	·	·	·	37.5
O=C(CSc1nnc(Nc2ccccc2)s1)NC1CCCC1	·	-10.0%	-1.3%	-17.1%	8.0%	·
CCOc1ccc(N2C(=O)CC(Sc3nnnn3-c3ccccc3)C2=O)cc1 (configuration not stated)	18.0*	6.4%	-5.2%	-1.8%	?	20.7
O=C(CNC(=O)c1ccccc1)N/N=C/c1ccc([N+](=O)[O-])o1	9.7	·	-23.7%	·	-38.3%	0.8
S=C(NCCCc1ccccc1)NC1CCCCC1	47.2*	-8.1%	-18.0%[46.1 µM]	i	-26.0%[46.1 µM]	71.1*
C/C(=N\NC(=O)c1c(Br)cnn1C)c1ccc(NC(=O)c2ccc(F)cc2)cc1	42.9*	·	-15.5%	·	?	86.4*
CCN(CC)CCNC(=O)c1c(C)n(-c2ccccc2)c2cc(Br)c(OC)cc12	-6.8	·	7.3µM*	·	?	-24.9
CN(CCO)C(=O)c1cn(C2CCN(Cc3ccc(C(F)(F)F)cc3)CC2)nn1	·	-11.9%	·	-9.9%	·	·
COc1ccccc1-c1noc(-c2ccco2)n1	51.3*	-9.4%	?	·	?	79.6*
O=C(CCCN1C(=O)/C(=C/c2ccc(F)cc2)SC1=S)NCCCn1ccnc1	10.4	232.0%	-15.6%[46.1 µM]	33.2%	-1.4%[46.1 µM]	-5.2
COc1ccccc1N=c1sc2ccccc2n1C	12.8*	-3.3%	-2.1%	-19.5%	-16.9%	2.5
CN(C)/C=C/C(=O)c1cnc(-c2ccccc2Cl)s1	45.3*	·	·	·	·	87.1*
CCC(C(=O)Nc1cc(-c2cn3cccnc3n2)ccc1C)c1ccccc1 (configuration not stated)	·	-5.9%	?	-10.2%	·	·
SMILES	Cycloheximide cs	Vaccinia Venus	LASV entry inh	VACV mCherry inh	Marburg entry inh	Shiga toxin inh
CCCCCC(=O)Nc1cccc(C2=NOC3(C2)C[C@@H](C(N)=O)N(C(=O)CC(c2ccccc2)c2ccccc2)C3)c1 (some centres not stated)	-3.9	12.6µM*	·	-36.7%	·	-9.3
NC(=S)Nn1c(-c2ccccc2)nc2ccccc2c1=O	-2.8	-6.3%	0.6%	-12.1%	-15.8%	-8.1
COc1ccccc1C(=O)Nc1ccc(C(=O)N2CCCCC2)cc1	13.1*	-13.9%	-6.6%	-17.1%	-0.9%	-1.3
CC(C)(C)c1nnc(NC(=O)c2cccs2)s1	71.0*	-12.2%	·	20.2%	·	75.1*
CC(=O)OC[C@H]1O[C@H](c2ccc(C(C)=O)cc2)C=C[C@H]1OC(C)=O	·	·	·	·	1.7%[14.2 µM]	·
Cc1cccc(C)c1NC(=O)CN(C)C(=O)c1cccc(S(=O)(=O)N2CCN(c3ccc(F)cc3)CC2)c1	·	-28.0%	?	?	?	·
O=C(NC1CCCC1)C(c1cccs1)N(C(=O)c1ccco1)c1ccc2c(c1)OCCO2 (configuration not stated)	15.3*	-14.4%	?	·	-18.8%	51.8*
